{"source": "the supplement of paper PMC10933113", "note": "Counter-ions that a name gives are not always drawn. ± gives the uncertainty stated by the source.", "data": [{"system": "THP-1", "test": "CD54 surface expression induction over DMSO control (% over DMSO); higher = stronger dendritic cell activation", "settings": "exposure time: 24 h", "method": "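hCLAT-like CD54 and CD86 surface expression on THP1 cells after 24 h exposure at a single concentration (highest non-cytotoxic concentration, or 100-200 µM if not cytotoxic). Flow cytometry (iQue) was run on 5,000 live cells.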", "values": [{"smiles": "O=C(CCl)CCl", "note": "[1,3-Dichloropropanone] (200 µM)", "CD54 surface expression induction": "-1.2 ± 0.3"}, {"smiles": "CCCOC/C(=N\\c1ccc(Cl)cc1C(F)(F)F)n1ccnc1", "note": "[Triflumizole] (10 µM)", "CD54 surface expression induction": "-3.38 ± 6.6"}, {"smiles": "CCS(=O)(=O)CCSP(=O)(OC)OC", "note": "[Demeton-S-methylsulphon] (10 µM)", "CD54 surface expression induction": "-8.94 ± 5.5"}, {"smiles": "S=C=NCc1ccccc1", "note": "(10 µM)", "CD54 surface expression induction": "10.5 ± 7.8"}, {"smiles": "O=C(O)c1ccc(=O)[nH]c1", "note": "[6-Hydroxynicotinic acid] (100 µM)", "CD54 surface expression induction": "-3.56 ± 0.01"}, {"smiles": "[Cl][Cd][Cl]", "note": "[Cadmium II chloride] (200 µM)", "CD54 surface expression induction": "50.2 ± 4.8"}, {"smiles": "Nc1ccc2ccccc2c1", "note": "[2-Naphthylamine] (100 µM)", "CD54 surface expression induction": "10.3 ± 0.75"}, {"smiles": "CC(C)OC(=S)S", "note": "[Proxan-sodium] (10 µM)", "CD54 surface expression induction": "-6.19 ± 3"}, {"smiles": "c1ccc(-c2cccc(-c3ccccc3)c2)cc1", "note": "[1,1':3',1''-Terphenyl] (200 µM)", "CD54 surface expression induction": "-8.04 ± 5.3"}, {"smiles": "COP(=S)(OC)Oc1ccc(SC)c(C)c1", "note": "[Fenthion] (100 µM)", "CD54 surface expression induction": "-7.55 ± 5.7"}, {"smiles": "O=[N+]([O-])c1cc(C(F)(F)F)c(Cl)c([N+](=O)[O-])c1Cl", "note": "[2,4-Dichloro-1,3-dinitro-5-(trifluoromethyl)benzene] (10 µM)", "CD54 surface expression induction": "4.56 ± 5.6"}, {"smiles": "Nc1ccc(Cl)cc1N", "note": "[4-Chloro-1,2-diaminobenzene*] (200 µM)", "CD54 surface expression induction": "233 ± 36"}, {"smiles": "CCC(C)(c1ccc(O)cc1)c1ccc(O)cc1", "note": "[Bisphenol B] (200 µM)", "CD54 surface expression induction": "3.9 ± 0.67"}, {"smiles": "COc1ccc(C(c2ccc(OC)cc2)C(Cl)(Cl)Cl)cc1", "note": "[Methoxychlor] (200 µM)", "CD54 surface expression induction": "27.4 ± 9.6"}, {"smiles": "COc1ccccc1N", "note": "[2-Methoxyaniline hydrochloride] (100 µM)", "CD54 surface expression induction": "2.44 ± 0.25"}, {"smiles": "COP(=S)(OC)Oc1nc(Cl)c(Cl)cc1Cl", "note": "[Chlorpyrifos-methyl] (200 µM)", "CD54 surface expression induction": "20.5 ± 8.1"}, {"smiles": "CN(C)c1ccc(N)cc1", "note": "[N,N-Dimethyl-p-phenylenediamine] (100 µM)", "CD54 surface expression induction": "30.8 ± 7.3"}, {"smiles": "O=C1C(Cl)=C(Cl)C(=O)C(Cl)=C1Cl", "note": "[Chloranil] (100 µM)", "CD54 surface expression induction": "17.4 ± 13"}, {"smiles": "CC(C)(C)C(=O)CCl", "note": "[1-Chloro-3,3-dimethyl-butan-2-one] (200 µM)", "CD54 surface expression induction": "-19.8 ± 13"}, {"smiles": "O=C(N/N=C/c1ccc([N+](=O)[O-])o1)c1cc([N+](=O)[O-])cc([N+](=O)[O-])c1O", "note": "[Nifursol] (200 µM)", "CD54 surface expression induction": "24.5 ± 8"}, {"smiles": "C=C1C[C@@H]2[C@H](CC[C@]3(C)C(=O)CC[C@@H]23)[C@@]2(C)C=CC(=O)C=C12", "note": "[Exemestane] (100 µM)", "CD54 surface expression induction": "-0.45 ± 0.02"}, {"smiles": "Nc1ccc(-c2ccccc2)cc1", "note": "[4-Biphenylamine hydrochloride] (100 µM)", "CD54 surface expression induction": "-0.07 ± 4.1"}, {"smiles": "COc1ccc(O)c(C(C)(C)C)c1", "note": "[2-tert-Butyl-4-methoxyphenol] (200 µM)", "CD54 surface expression induction": "0.6 ± 0.57"}, {"smiles": "O=C(O)c1ccccc1C(=O)Nc1cccc2ccccc12", "note": "[Naptalam*] (200 µM)", "CD54 surface expression induction": "183 ± 32"}, {"smiles": "O=[N+]([O-])c1c(Cl)c(Cl)c(Cl)c(Cl)c1Cl", "note": "[Pentachloronitrobenzene] (100 µM)", "CD54 surface expression induction": "14.3 ± 4.8"}, {"smiles": "NNC(N)=S", "note": "[Thiosemicarbazide] (10 µM)", "CD54 surface expression induction": "-1.62 ± 1.6"}, {"smiles": "Nc1ccc([N+](=O)[O-])cc1N", "note": "[4-Nitro-1,2-phenylenediamine] (100 µM)", "CD54 surface expression induction": "7.46 ± 2"}, {"smiles": "NNCc1ccccc1", "note": "(100 µM)", "CD54 surface expression induction": "-19.4 ± 21"}, {"smiles": "OC[P+](CO)(CO)CO", "note": "[Tetrakis(hydroxymethyl)phosphonium SO4] (100 µM)", "CD54 surface expression induction": "8.38 ± 1.4"}, {"smiles": "c1cc(OCC2CO2)ccc1Cc1ccc(OCC2CO2)cc1", "note": "(centres undefined) [Bis[4-(glycidyloxy)phenyl]methane] (100 µM)", "CD54 surface expression induction": "6.35 ± 4.5"}, {"smiles": "O=[N+]([O-])c1cc([N+](=O)[O-])c2ccccc2c1", "note": "[1,3-Dinitronaphthalene] (200 µM)", "CD54 surface expression induction": "3.83 ± 2.5"}, {"smiles": "Cc1ccc(N=C=O)cc1N=C=O", "note": "[Toluene-2,4-diisocyanate] (100 µM)", "CD54 surface expression induction": "-17 ± 4.1"}, {"smiles": "ClC1=C(Cl)C2(Cl)C3C(Cl)C(Cl)CC3C1(Cl)C2(Cl)Cl", "note": "(centres undefined) [Chlordane] (200 µM)", "CD54 surface expression induction": "27.9 ± 0.29"}, {"smiles": "c1cc(OCC2CO2)cc(OCC2CO2)c1", "note": "(centres undefined) [Diglycidyl resorcinol ether (DGRE)] (10 µM)", "CD54 surface expression induction": "-3.16 ± 4.6"}, {"smiles": "c1ccc(Nc2ccc(Nc3ccccc3)cc2)cc1", "note": "[N,N'-Diphenyl-p-phenylenediamine] (200 µM)", "CD54 surface expression induction": "-11.2 ± 11"}, {"smiles": "Cl/C=C\\C[N+]12CN3CN(CN(C3)C1)C2", "note": "[Chloroallyl methenamine chloride] (10 µM)", "CD54 surface expression induction": "3.14 ± 2.9"}, {"smiles": "CCc1cccc(CC)c1N(COC)C(=O)CCl", "note": "[Alachlor] (100 µM)", "CD54 surface expression induction": "26.5 ± 9.3"}, {"smiles": "CC(COc1ccc(Oc2ccccc2)cc1)Oc1ccccn1", "note": "(centres undefined) [Pyriproxyfen] (200 µM)", "CD54 surface expression induction": "-4.39 ± 4.3"}, {"smiles": "CC(C)Nc1ccc(Nc2ccccc2)cc1", "note": "[N-Isopropyl-N'-phenyl-p-phenylenediamine] (10 µM)", "CD54 surface expression induction": "46.7 ± 2.8"}]}]}
